According to the supplement of paper PMC3545927:
This is one part of the list. No count for the full screen is at hand.

Target: furin, P09958
Test: furin cleavage Z-score vs untreated control; higher = more cleavage, active = 3.5 or more, inactive = 1 or less, 8 variable residues between constant flanks
Procedure, shortened: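 Furin-free reactions served as the baseline for the cleavage Z-score, which is the log read count lowess-adjusted and scaled by median absolute deviation. Counts came from released DNA, adapter-tagged by PCR and sequenced. Purified furin had cut 8-mer peptides fused to a cDNA oligonucleotide on magnetic beads during 7.5, 15 or 30 min at 1:10 enzyme:substrate.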
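Further: purified furin at 1:10 enzyme:substrate in 50 mM HEPES pH 7.5.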

Chain of furin, P09958 (P09958 whole entry): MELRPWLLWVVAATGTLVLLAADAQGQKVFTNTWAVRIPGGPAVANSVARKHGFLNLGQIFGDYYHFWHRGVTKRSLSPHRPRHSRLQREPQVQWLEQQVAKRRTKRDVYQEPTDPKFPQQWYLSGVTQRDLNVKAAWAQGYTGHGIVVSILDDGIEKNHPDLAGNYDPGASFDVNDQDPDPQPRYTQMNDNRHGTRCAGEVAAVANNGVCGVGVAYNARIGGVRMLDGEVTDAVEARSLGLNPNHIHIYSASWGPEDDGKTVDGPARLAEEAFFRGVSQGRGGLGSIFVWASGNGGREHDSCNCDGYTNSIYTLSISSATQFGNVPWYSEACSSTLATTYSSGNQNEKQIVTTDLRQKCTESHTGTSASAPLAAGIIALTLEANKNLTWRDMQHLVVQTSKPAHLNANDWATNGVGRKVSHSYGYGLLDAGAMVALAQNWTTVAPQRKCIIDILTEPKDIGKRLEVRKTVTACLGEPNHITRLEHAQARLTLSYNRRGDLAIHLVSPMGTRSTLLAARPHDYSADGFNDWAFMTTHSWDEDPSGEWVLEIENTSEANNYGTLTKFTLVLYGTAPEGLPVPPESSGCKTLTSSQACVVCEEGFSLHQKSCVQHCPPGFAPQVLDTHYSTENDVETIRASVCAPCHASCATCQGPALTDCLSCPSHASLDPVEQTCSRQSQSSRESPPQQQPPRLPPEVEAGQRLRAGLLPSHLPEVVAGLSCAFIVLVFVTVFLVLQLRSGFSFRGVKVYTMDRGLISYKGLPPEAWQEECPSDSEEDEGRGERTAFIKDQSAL

B1: HC624 (peptide)
chain: CAKMIGGHYVAGNASASA
furin cleavage Z-score (7.5 min): -0.495 (inactive) | furin cleavage Z-score (15 min): -0.0648 (inactive) | furin cleavage Z-score (30 min): -0.0572 (inactive)

B2: HC301 (peptide)
chain: CACGSVFLVGAGNASASA
furin cleavage Z-score (7.5 min): -1.62 (inactive) | furin cleavage Z-score (15 min): -1.91 (inactive) | furin cleavage Z-score (30 min): -1.35 (inactive)

B3: HC2244 (peptide)
chain: CAEVVTSTWIAGNASASA
furin cleavage Z-score (7.5 min): 0.57 (inactive) | furin cleavage Z-score (15 min): 0.293 (inactive) | furin cleavage Z-score (30 min): 0.802 (inactive)

B4: HC2342 (peptide)
chain: CAEQPCHRPSAGNASASA
furin cleavage Z-score (7.5 min): -1.24 (inactive) | furin cleavage Z-score (15 min): 2.02 | furin cleavage Z-score (30 min): -0.236 (inactive)

B5: HC1293 (peptide)
chain: CAEREISVPAAGNASASA
furin cleavage Z-score (7.5 min): -0.452 (inactive) | furin cleavage Z-score (15 min): -1.55 (inactive) | furin cleavage Z-score (30 min): -0.526 (inactive)

B6: HC1642 (peptide)
chain: CAGQLDLSGWAGNASASA
furin cleavage Z-score (7.5 min): -0.176 (inactive) | furin cleavage Z-score (15 min): 0.869 (inactive) | furin cleavage Z-score (30 min): 0.13 (inactive)

B7: FS-944 (peptide)
chain: CALRRRRKRYAGNASASA
furin cleavage Z-score (7.5 min): 11.8 (active) | furin cleavage Z-score (15 min): 14.5 (active) | furin cleavage Z-score (30 min): 10.2 (active)

B8: FS-1403 (peptide)
chain: CARRRRNKRYAGNASASA
furin cleavage Z-score (7.5 min): 12.8 (active) | furin cleavage Z-score (15 min): 14.4 (active) | furin cleavage Z-score (30 min): 10.6 (active)

B9: HC1972 (peptide)
chain: CAEETTPCSGAGNASASA
furin cleavage Z-score (7.5 min): -1.3 (inactive) | furin cleavage Z-score (15 min): -1.71 (inactive) | furin cleavage Z-score (30 min): -0.823 (inactive)

B10: HC1893 (peptide)
chain: CATTPCSRSWAGNASASA
furin cleavage Z-score (7.5 min): 0.791 (inactive) | furin cleavage Z-score (15 min): 0.627 (inactive) | furin cleavage Z-score (30 min): -0.432 (inactive)

B11: HC638 (peptide)
chain: CAPLRDWAHNAGNASASA
furin cleavage Z-score (7.5 min): 0.639 (inactive) | furin cleavage Z-score (15 min): 0.256 (inactive) | furin cleavage Z-score (30 min): 0.786 (inactive)

B12: HC2578 (peptide)
chain: CASTPCSAHTAGNASASA
furin cleavage Z-score (7.5 min): -0.678 (inactive) | furin cleavage Z-score (15 min): -2.17 (inactive) | furin cleavage Z-score (30 min): 0.0661 (inactive)

B13: FS-1260 (peptide)
chain: CARKMRPARLAGNASASA
furin cleavage Z-score (7.5 min): 3.41 | furin cleavage Z-score (15 min): 4.23 (active) | furin cleavage Z-score (30 min): 4.92 (active)

B14: FS-1728 (peptide)
chain: CARKMRLGDAAGNASASA
furin cleavage Z-score (7.5 min): 0.749 (inactive) | furin cleavage Z-score (15 min): 0.395 (inactive) | furin cleavage Z-score (30 min): -0.759 (inactive)

B15: HC546 (peptide)
chain: CAFFCFAWYLAGNASASA
furin cleavage Z-score (7.5 min): -1.2 (inactive) | furin cleavage Z-score (15 min): -0.615 (inactive) | furin cleavage Z-score (30 min): -0.815 (inactive)

B16: FS-1961 (peptide)
chain: CARKVRDKISAGNASASA
furin cleavage Z-score (7.5 min): -0.364 (inactive) | furin cleavage Z-score (15 min): -1.5 (inactive) | furin cleavage Z-score (30 min): 1.37

B17: FS-2427 (peptide)
chain: CARKVREAYLAGNASASA
furin cleavage Z-score (7.5 min): 5.91 (active) | furin cleavage Z-score (15 min): 6.8 (active) | furin cleavage Z-score (30 min): 7.91 (active)

B18: FS-2558 (peptide)
chain: CARKIRIKGIAGNASASA
furin cleavage Z-score (7.5 min): 0.0544 (inactive) | furin cleavage Z-score (15 min): -0.85 (inactive) | furin cleavage Z-score (30 min): -1.75 (inactive)

B19: FS-2947 (peptide)
chain: CARHSRQVLLAGNASASA
furin cleavage Z-score (7.5 min): 0.717 (inactive) | furin cleavage Z-score (15 min): 2.58 | furin cleavage Z-score (30 min): 2.14

B20: FS-84 (peptide)
chain: CARKIRKKRLAGNASASA
furin cleavage Z-score (7.5 min): 9.24 (active) | furin cleavage Z-score (15 min): 9.01 (active) | furin cleavage Z-score (30 min): 7.01 (active)

B21: FS-1259 (peptide)
chain: CARHSRKKRLAGNASASA
furin cleavage Z-score (7.5 min): 8.52 (active) | furin cleavage Z-score (15 min): 11.2 (active) | furin cleavage Z-score (30 min): 9.02 (active)

B22: FS-2948 (peptide)
chain: CARHSRSQGAAGNASASA
furin cleavage Z-score (7.5 min): -0.651 (inactive) | furin cleavage Z-score (15 min): 0.879 (inactive) | furin cleavage Z-score (30 min): -0.497 (inactive)

B23: HC1273 (peptide)
chain: CAELIEANLLAGNASASA
furin cleavage Z-score (7.5 min): -1.11 (inactive) | furin cleavage Z-score (15 min): -1.92 (inactive) | furin cleavage Z-score (30 min): 0.0877 (inactive)

B24: FS-1811 (peptide)
chain: CARYSRSSAAAGNASASA
furin cleavage Z-score (7.5 min): 1.3 | furin cleavage Z-score (15 min): 1.43 | furin cleavage Z-score (30 min): 0.767 (inactive)

B25: FS-1679 (peptide)
chain: CARAARSLLQAGNASASA
furin cleavage Z-score (7.5 min): 1.57 | furin cleavage Z-score (15 min): 0.802 (inactive) | furin cleavage Z-score (30 min): 5.01 (active)

B26: FS-1805 (peptide)
chain: CARVVRELLQAGNASASA
furin cleavage Z-score (7.5 min): 5.28 (active) | furin cleavage Z-score (15 min): 8.9 (active) | furin cleavage Z-score (30 min): 7.51 (active)

B27: FS-3128 (peptide)
chain: CARWGRFLLQAGNASASA
furin cleavage Z-score (7.5 min): 0.358 (inactive) | furin cleavage Z-score (15 min): 1.41 | furin cleavage Z-score (30 min): 0.253 (inactive)

B28: HC379 (peptide)
chain: CAWLAGLFYHAGNASASA
furin cleavage Z-score (7.5 min): -1.56 (inactive) | furin cleavage Z-score (15 min): -0.299 (inactive) | furin cleavage Z-score (30 min): -1.72 (inactive)

B29: HC851 (peptide)
chain: CAPLEVIKGGAGNASASA
furin cleavage Z-score (7.5 min): 1.06 | furin cleavage Z-score (15 min): 0.444 (inactive) | furin cleavage Z-score (30 min): 0.579 (inactive)

B30: HC1175 (peptide)
chain: CACHCGAEITAGNASASA
furin cleavage Z-score (7.5 min): -0.983 (inactive) | furin cleavage Z-score (15 min): -1.4 (inactive) | furin cleavage Z-score (30 min): -0.977 (inactive)

B31: FS-367 (peptide)
chain: CAPAARFKKFAGNASASA
furin cleavage Z-score (7.5 min): -0.438 (inactive) | furin cleavage Z-score (15 min): -0.599 (inactive) | furin cleavage Z-score (30 min): -0.45 (inactive)

B32: FS-877 (peptide)
chain: CATAQRRRRSAGNASASA
furin cleavage Z-score (7.5 min): 8.41 (active) | furin cleavage Z-score (15 min): 7.47 (active) | furin cleavage Z-score (30 min): 6.08 (active)

B33: FS-1101 (peptide)
chain: CAVFKRRRRSAGNASASA
furin cleavage Z-score (7.5 min): 12.7 (active) | furin cleavage Z-score (15 min): 11.3 (active) | furin cleavage Z-score (30 min): 8.61 (active)

B34: FS-264 (peptide)
chain: CALAARRRRSAGNASASA
furin cleavage Z-score (7.5 min): 10.9 (active) | furin cleavage Z-score (15 min): 11 (active) | furin cleavage Z-score (30 min): 8.11 (active)

B35: FS-682 (peptide)
chain: CALAARGARLAGNASASA
furin cleavage Z-score (7.5 min): -1.17 (inactive) | furin cleavage Z-score (15 min): 0.199 (inactive) | furin cleavage Z-score (30 min): 0.619 (inactive)

B36: FS-200 (peptide)
chain: CATALRRARSAGNASASA
furin cleavage Z-score (7.5 min): 1.48 | furin cleavage Z-score (15 min): 0.619 (inactive) | furin cleavage Z-score (30 min): 0.983 (inactive)

B37: FS-1146 (peptide)
chain: CAPAARRRRSAGNASASA
furin cleavage Z-score (7.5 min): 11.4 (active) | furin cleavage Z-score (15 min): 10.2 (active) | furin cleavage Z-score (30 min): 8.82 (active)

B38: HC2272 (peptide)
chain: CAELEVVTSTAGNASASA
furin cleavage Z-score (7.5 min): -0.698 (inactive) | furin cleavage Z-score (15 min): -0.669 (inactive) | furin cleavage Z-score (30 min): -1.12 (inactive)

B39: HC1789 (peptide)
chain: CAYEMEECSQAGNASASA
furin cleavage Z-score (7.5 min): 0.403 (inactive) | furin cleavage Z-score (15 min): -0.566 (inactive) | furin cleavage Z-score (30 min): 1.37

B40: HC1101 (peptide)
chain: CANLLPAILSAGNASASA
furin cleavage Z-score (7.5 min): -0.111 (inactive) | furin cleavage Z-score (15 min): 0.993 (inactive) | furin cleavage Z-score (30 min): -0.0781 (inactive)

B41: HC323 (peptide)
chain: CANWSPTTALAGNASASA
furin cleavage Z-score (7.5 min): -0.0824 (inactive) | furin cleavage Z-score (15 min): -0.415 (inactive) | furin cleavage Z-score (30 min): -0.513 (inactive)

B42: HC328 (peptide)
chain: CAAQLLRIPQAGNASASA
furin cleavage Z-score (7.5 min): -1 (inactive) | furin cleavage Z-score (15 min): 1.5 | furin cleavage Z-score (30 min): 0.847 (inactive)

B43: HC1738 (peptide)
chain: CAMEECSTHLAGNASASA
furin cleavage Z-score (7.5 min): 0.958 (inactive) | furin cleavage Z-score (15 min): 0.401 (inactive) | furin cleavage Z-score (30 min): 0.22 (inactive)
